Glyco luc inh = N-linked glycosylation inhibition; D54 ERlucT glycosylation luciferase reporter, 24 h; percent of 100 nM tunicamycin response; reporter increase, % at 12.5 µM; hit rate 0.23% among 360,000; AID 588692;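 active means mean luciferase reporter signal, scaled so untreated is 0 and the glycosylation-blocking control 100, at or above a set limit in every replicate; inconclusive means mean reaches the limit but not every replicate does; inactive means mean below the limit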;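 further: luciferase carries N-glycosylation sites so blocking glycosylation raises the light; 0% = median of neutral control wells and 100% = median of 100 nM tunicamycin wells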
CDK5 inh = CDK5/p35 (human) kinase inhibition; Q00535+Q15078; Recombinant CDK5/p35, ADP-Glo luminescence, 60 min; inhibition, % at 10 µM; hit rate 0.01% among 330,000; AID 488839;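 active means highest replicate inhibition of at least 50% and at least 75% of replicates reaching 50%; inconclusive means only one of the two criteria met; inactive means both criteria failed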;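 further: plate controls were DMSO neutral control for no effect and GW8510 at 10 µM for full effect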
ALR inh = inhibitors of human sulfhydryl oxidase ALR; purified ALR, DTT oxidation, H2O2 HRP-luminol luminescence; inhibition, % (concentration not given with the values); hit rate 3.8% among 290,000;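 active means mean replicate inhibition above about 79%, with every replicate also reaching it, limit read from the data; inconclusive means only one of the two criteria met; inactive means mean below limit and not every replicate reaching it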
Target sequence (P55789 whole entry, looked up): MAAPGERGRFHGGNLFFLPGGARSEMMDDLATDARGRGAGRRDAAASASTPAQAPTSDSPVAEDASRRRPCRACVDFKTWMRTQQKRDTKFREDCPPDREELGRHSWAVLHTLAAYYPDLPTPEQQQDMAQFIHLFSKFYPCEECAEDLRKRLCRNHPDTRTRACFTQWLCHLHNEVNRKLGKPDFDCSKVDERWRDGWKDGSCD
NSD2 inh = NSD2 (human) methyltransferase inhibition; O96028; NSD2 peptide methylation, AlphaScreen, 120 min; inhibition, % at 12.5 µM; hit rate 0.54% among 310,000; AID 743445; in the data active means inhibition above about 50%
Mot1-301 SUMO = blocks SUMOylation pathway, rescuing yeast Mot1-301 growth; S. cerevisiae Mot1-301 growth rescue, ATP luminescence, 38.5C; percent above DMSO median, 100 means doubled; growth rescue, % at 18.8 µM; hit rate 1% among 320,000;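 active means every valid replicate shows activation above 250% relative to neutral control wells; inactive means the rest, any valid replicate at or below 250%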;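 further: OY570 slx delta 5 strain wells were the positive control but not used for scaling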
CASP6 VEID inh = blocks human caspase-6 cleavage activity | inhibition, % at 12.5 µM | hit rate 0.53% among 350,000 | purified caspase-6, Z-VEID-R110 cleavage fluorescence | P55212;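 active means mean inhibition across replicates at least about 35%, with every replicate also reaching that limit, limit read from the data; inconclusive means only one of the two criteria met; inactive means neither criterion met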;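 further: 0% = median of neutral control wells and 100% = no fluorescence left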
Target sequence (P55212 24-179 limits assumed): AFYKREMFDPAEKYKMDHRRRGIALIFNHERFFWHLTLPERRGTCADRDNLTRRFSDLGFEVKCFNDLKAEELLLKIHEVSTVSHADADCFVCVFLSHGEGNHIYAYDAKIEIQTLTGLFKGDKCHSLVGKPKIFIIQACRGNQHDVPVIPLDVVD
Target sequence (P55212 194-293 limits assumed): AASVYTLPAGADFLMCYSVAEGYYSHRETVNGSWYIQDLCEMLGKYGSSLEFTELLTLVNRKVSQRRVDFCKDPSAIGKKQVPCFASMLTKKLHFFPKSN
The depositor's hits bear a star; ? = inconclusive; . = no result shown. In the library only some 3.9% were active in any assay of this set; here they are far more common.

SMILES	Glyco luc inh	CDK5 inh	ALR inh	NSD2 inh	Mot1-301 SUMO	CASP6 VEID inh
CCc1nnc2n1N=C(c1ccc(OC)cc1)CS2	37*	1	9	-1	-10	.
C[C@H](CO)N1C[C@H](C)[C@H](CN(C)Cc2ccc(C(=O)O)cc2)Oc2ccc(NC(=O)Cn3cnnn3)cc2CC1=O	.	.	.	.	.	-1
C[C@@H]1CN([C@@H](C)CO)C(=O)c2cccc(NC(=O)C3CCOCC3)c2O[C@H]1CN(C)S(=O)(=O)c1cccs1	.	.	.	.	.	-3
CCOc1cc(C=NN2CCCCCC2)ccc1O	3	-1	.	-27	.	-3
O=C(O)c1cc2ccccc2cc1Nc1ccccc1	3	1	99*	5	34	2
C[C@H]1CN([C@@H](C)CO)C(=O)c2cccc(NS(=O)(=O)c3cccs3)c2O[C@H]1CN(C)C(=O)NC1CCCCC1	.	.	.	.	.	0
CC(C)NC(=O)c1cc2c(C(F)(F)F)nn(C)c2s1	0	-2	-15	0	32	.
COc1cc(/C=C2\C(=N)N3N=C(S(C)(=O)=O)SC3=NC2=O)ccc1OS(=O)(=O)c1ccc(C)cc1	4	1	?	18	-22	50*
O=C(c1cnccn1)N1CC(=O)N2[C@H](CO)[C@@H](c3ccc(C#CC4CC4)cc3)[C@@H]2C1	.	.	.	.	.	3
CCCn1c(/C=C/c2ccco2)nc2ccccc21	3	-3	89*	-1	11	8
CCOC(=O)CSc1nc2sc3c(c2c(=O)n1-c1ccc(OC)cc1)CCN(C)C3	4	-1	99*	6	-28	-1
C[C@H](NC(=O)C[C@H]1C[C@H]2c3cc(NC(=O)Nc4ccc(C(F)(F)F)cc4)ccc3O[C@H]2[C@@H](CO)O1)c1ccccc1	.	.	.	.	.	-1
CCOC(=O)c1nnn(-c2nn3nnnc3c3ccccc23)c1C	-8	1	98*	4	.	.
Cc1ccc2nc(Cl)c(/C=C/C(=O)c3ccco3)cc2c1	42*	1	97*	-1	-3	-1
CC(=O)Nc1ccc(NC(=O)CSc2nnc(C)c(=O)n2N)cc1	0	-2	98*	-9	5	-2
COC(=O)c1sc(N2C(=O)C(O)=C(C(=O)c3ccc(C)o3)C2c2ccco2)nc1C (configuration not stated)	-1	0	10	.	0	14
Cc1ccc(S(=O)(=O)Nc2cc(C)c(O)c(S(=O)(=O)c3ccc(C)cc3)c2)cc1	-1	1	21	7	-7	3
COc1ccc(N2CCN(CC(=O)c3c[nH]c4ccccc34)CC2)cc1	0	1	-2	4	-5	-3
COC(=O)C1CCN(C(=O)CN2C(=O)NC(CCc3ccccc3)C2=O)CC1 (configuration not stated)	0	0	99*	-3	379	.
COc1ccc(NC(=O)CSc2nc3[nH]ncc3c(=O)[nH]2)cc1OC	2	1	96*	0	10	3
CCc1nn(-c2ccccc2)c(N)c1C#N	0	2	-3	-3	290*	0
c1ccc(-c2cnc(CSc3ncnc4sccc34)o2)cc1	0	0	4	-2	12	.
CCC(=O)N1C[C@@H](C)[C@H](OC)CN(C)C(=O)c2cc(NS(C)(=O)=O)ccc2OC[C@H]1C	.	.	.	.	.	-1
CCC(=C(c1ccc(O)cc1)c1ccc(OCCN(C)C)cc1)c1ccccc1	-1	.	.	.	.	-6
Cc1cc(C)c(OCC(=O)N(C)CC(=O)Nc2ccc(N3CCOCC3)cc2)c(C)c1	0	-1	27	2	172	4
SMILES	Glyco luc inh	CDK5 inh	ALR inh	NSD2 inh	Mot1-301 SUMO	CASP6 VEID inh
O=c1[nH]c2ccc(NC(=S)Nc3ccccc3Cl)cc2[nH]1	-1	2	?	2	-15	.
Cc1c(/C=N\NC(=O)c2ccc(F)cc2)cnn1C	1	.	99*	-4	-5	.
Cc1ccc(N(C)S(=O)(=O)c2cccc(C(=O)Nc3nnc(C4CC4)s3)c2)cc1	-2	0	95*	0	8	.
CCCCCCCCCCCCN1[C@@H](CC(=O)OC)c2cc(C(F)(F)F)ccc2S1(=O)=O	2	1	-5	.	-3	.
CC(=O)Nc1ccc(N2CCCCC2)cc1	1	5	99*	3	302	.
COCC#Cc1cnc2c(c1)C(=O)N([C@@H](C)CO)C[C@H](C)[C@H](CN(C)C(=O)Nc1cc(F)ccc1F)O2	.	.	.	.	.	-1
Cc1cc(C)c(O)c(-c2cc(C(=O)Nc3cccnc3)[nH]n2)c1	-1	-3	98*	1	51	2
COc1ccc(CNC(=O)CSc2nc3ccc(N)cc3s2)cc1	-1	-3	98*	6	18	.
CCCC1=C(C(=O)OCC)C(c2ccc(N(C)C)cc2)n2ncnc2N1 (configuration not stated)	-2	1	98*	9	6	.
COC(=O)c1cccc(N(C(=O)c2cnccn2)C(C(=O)NCc2ccccc2)c2ccco2)c1 (configuration not stated)	0	1	1	-5	322*	0
COc1ccc(NC(=O)NNC(=O)CCc2ccc(O)c(O)c2)cc1OC	1	1	99*	4	-9	2
C[C@@H]1CN([C@H](C)CO)C(=O)c2cc(NS(C)(=O)=O)ccc2O[C@@H](C)CCCCO[C@@H]1CN(C)S(=O)(=O)c1cccs1	.	.	.	.	.	1
CC(=O)Nc1cccc(-c2ccnc3c2CC(C)(C(=O)Nc2cccc(C(C)=O)c2)O3)c1 (configuration not stated)	30*	.	.	0	.	2
CC(C)NC(=O)N(C)C[C@H]1Oc2ncc(-c3ccccc3F)cc2C(=O)N([C@H](C)CO)C[C@@H]1C	.	.	.	.	.	1
CCCNC(=O)C[C@@H]1CC[C@H]2[C@@H](COc3ccc(NC(=O)c4cc(C)on4)cc3C(=O)N2C)O1	.	.	.	.	.	1
COc1cc(/C=C(\C#N)C(=O)c2c[nH]c3ccccc23)cc(OC)c1O	1	1	99*	.	-4	-2
C[C@@H]1CN([C@@H](C)CO)S(=O)(=O)c2ccc(-c3ccncc3)cc2O[C@H]1CN(C)Cc1cccnc1	.	.	.	.	.	0
CC(=O)c1ccc2c(c1)N(CCCN(C)C)c1ccccc1S2	2	1	.	.	.	4
Cc1ccc(S(=O)(=O)n2c(C)nc3ccccc32)cc1	0	0	-16	-3	-2	41*
O=C(C[C@H]1CC[C@@H](NC(=O)CC2CC2)[C@H](CO)O1)NCc1ccc(Cl)cc1	.	.	.	.	.	0
NN1C(=O)/C(=C\c2ccco2)SC1=S	-1	.	54	0	-2	70*
COc1ccc(CN2C(=O)c3cccnc3C2Nc2ccc(OC)c(Cl)c2)cc1 (configuration not stated)	0	-1	.	18	.	16
CCc1ccc(NCc2ccc(OC)c(Cn3ccnc3)c2)cc1	-1	1	81*	5	341*	-5
O=C(CSCc1nc2ccccc2[nH]1)Nc1ccc(Oc2ccccc2)cc1	-1	0	-8	-1	43	.
CN(C)c1ccc(NC(=O)CSc2nc3ccccc3c(=O)n2CC2CCCO2)cc1 (configuration not stated)	-3	-1	87*	.	-15	0
